Measured values: PubChem BioAssay (EPA / NIEHS)
Results filed as inconclusive are left out. The source made the active and inactive calls. Rule for the calls: active = hit-call score of the fitted dose curve at least 0.9, where 1 is the maximum; inconclusive = response in the unintended direction; inactive = score below 0.9.

Assay: ATG_GAL4_TRANS: Attagene TRANS-FACTORIAL HepG2 Assay for GAL4 (Internal Marker) (AID 2282976)
Details: HepG2 Attagene TRANS GAL4 internal marker reporter
How it was run: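 First, HepG2 cells were transfected with reporter units under GAL4-UAS control. Next, they were treated with chemical for 24 h. Finally, RNA was reverse-transcribed, PCR-amplified, FAM-labelled and resolved by capillary electrophoresis, with induction scored against DMSO.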

outcome, inactive:
OCCO
CCCCCCCCCC(=O)O
CN1C(=O)CC[C@H]1c1cccnc1
CCO[Si](CCCNC(N)=O)(OCC)OCC
O=C=NCCCCCCN=C=O
O=c1ccc2ccccc2o1
COc1cccc([C@H](O)C2CCN(CCc3ccc(F)cc3)CC2)c1OC
Cc1ncc(CO)c(CO)c1O
COc1ccc2cc(S(=O)(=O)N[C@H](CC(=O)N[C@H](Cc3ccc(CN4[C@H](C)CCC[C@@H]4C)cc3)C(=O)N(C)C(C)C)c3ccc4c(c3)OCO4)ccc2c1
CCN(Cc1cccnc1)C(=O)c1cccc(Cl)c1[C@]1(C)C(=O)N(Cc2ccc(OC)cc2OC)c2ccc(Cl)cc21
Oc1ccccc1
CC1(C)NC(=O)N(c2ccc([N+](=O)[O-])c(C(F)(F)F)c2)C1=O
O=C1O[C@H]([C@@H](O)CO)C(O)=C1O
c1ccc2n[nH]nc2c1
CCOC(=O)O[C@H](C)OC(=O)c1ccc2c(c1)cc(C(=O)NC1CCN(C(C)C)CC1)n2Cc1cc(-c2ccc(Cl)s2)on1
Clc1ccccc1C(c1ccccc1)(c1ccccc1)n1ccnc1
O=C(O)c1ccccc1C(=O)OCc1ccccc1
CC(O)CC(C)(C)O (configuration not stated)
CC(C)(C)c1cc(/C=C2\SC(N)=NC2=O)cc(C(C)(C)C)c1O
CN1C(=O)N(c2ccccc2Br)Cc2cnc(Nc3ccc4c(c3)OCC(CO)O4)nc21 (configuration not stated)
NC(=O)c1nc(-c2cccc(-c3cc(F)ccc3OCC(F)(F)C(F)(F)F)c2)n[nH]1
CCCCCCCCCCCO
